Results published in PubChem BioAssay (NCI).
About 83,000 compounds went through this panel and 20% of them were active in at least one assay; those are over-represented in the sample as a whole.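 Activity criterion: percent growth below 10, measured after cells in 96-well plates were exposed to a single compound concentration for 48 hours.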 Unmarked numbers belong to inactive results. Active and inactive are the calls of the source.

Assays:
Experiment in all cases: NCI-60 one-dose screen, 48 h (100 = growth as untreated, 0 = no growth, -100 = all killed)
Details in all cases: 10 µM unless noted
[1] = test system: T-47D breast
[2] = test system: BT-549 breast
[3] = test system: SW-620 colon
[4] = test system: MCF7 breast
[5] = test system: HCT-116 colon
[6] = test system: HCC-2998 colon
[7] = test system: KM12 colon
[8] = test system: MDA-MB-435 melanoma

Compound | growth [1] | growth [2] [%] | growth [3] | growth [4] | growth [5] | growth [6] | growth [7] | growth [8]
Cc1ccc2nc3ccccc3c(NCc3ccccc3)c2c1 | 63.6% | 69 | 24.3% | 11.2% | 9.4% (active) | -21.4% (active) | 56.3% | 
O=c1c2cc(F)ccc2sc2c(NCCCN3CCCC3)nc3ccccc3c12 | 64.6% | 70.6 | 20.4% | -24.8% (active) |  | 22.1% | 27.7% | 20.6%
CC(=O)c1nc(Nc2ccc(C)cc2)sc1C | 85.6% | 87.1 | 97.4% | 87.3% |  | 101% | 98.6% | 103%
O=c1[nH]c2ccccc2n1C1CCN(CCOc2ccccc2)CC1 | 87.5% | 90.3 | 103% | 81.3% |  | 98.5% | 96.9% | 97.7%
COc1cc(-c2n/c(=C\c3c(O)[nH]c4ccc(Cl)cc34)cc3c2=Nc2ccccc2-3)cc(OC)c1OC | 32.7% | 101 | -29.5% (active) | 0.83% (active) |  | 44.6% | 2.53% (active) | 16.6%
O=C(Nc1ccccc1)Nc1cccc(Oc2nnc(Cl)c3ccccc23)c1 | -18% (active) | 47.7 | 73.4% | -4.15% (active) | 10.6% | 52.8% | 43.6% | 
C=CCNc1nc(NN2C(=O)c3cccc4cccc(c34)C2=O)nc(-n2cnc3ccccc32)n1 | 54.8% | 82.5 | 90.6% | 55.1% | 79.8% | 91.8% | 18.6% | 
COc1ccc(-c2cc(-c3cc(OC)ccc3OC)nc(SCC(=O)c3ccccc3)c2C#N)cc1 | 80.8% | 109 | 98.6% | 98.3% | 88.5% | 108% | 96.8% | 
Cc1ccc(S(=O)(=O)n2cc(CNc3ccc(N4CCOCC4=O)cc3)c3ccccc32)cc1 | 56.9% |  | 78.7% | 61.9% | 76.8% | 97.8% | 96.7% | 97%
Cc1cc(O)c(C2=NN(c3ccc(S(N)(=O)=O)cc3)C(c3ccccc3Cl)C2)cc1Cl (configuration not stated) | 18.3% | 104 | -27.4% (active) | 0.899% (active) | -90.4% (active) | -39.4% (active) | -37% (active) | 
CN(C)CCC=C1c2ccccc2C(C)(C)c2ccccc21 | 81% |  | 86% | 81.2% | 53.1% | 10.4% | 76.9% | 66.9%
CC(=O)OC[C@H]1OC(Sc2sc(C(=O)c3ccc(Br)cc3)c(N)c2-c2nc3ccccc3s2)[C@H](OC(C)=O)[C@@H](OC(C)=O)[C@@H]1OC(C)=O (some centres not stated) | 73.7% | 80.7 | 54% | 62.7% | 18.7% | 75.9% | 78.3% | 
N#CCN1C(=O)C2C3=C(CCCC3)SC2N=C1CN1CCCC1 (configuration not stated) | 97.2% |  | 95.3% | 109% | 94.2% | 96.9% | 109% | 105%
O=C(NC(CSSCC(NC(=O)c1ccccc1)C(=O)O)C(=O)O)c1ccccc1 (configuration not stated) | 99.4% | 91.1 | 103% | 117% | 98.9% |  | 97.9% | 
COc1ccccc1N1C(=O)/C(=C/C2=Cc3ccccc3OC2)SC1=S | 89.7% |  | 95.4% | 95.5% | 84.9% | 102% | 99.6% | 97.8%
CS(=O)(=O)c1ccc(Nc2nc(N[C@H]3CCCC[C@H]3N)nc3cc[nH]c(=O)c23)cc1 | -3.45% (active) |  | 6.42% (active) | 5.47% (active) | -2.19% (active) | -13.1% (active) | 0.908% (active) | -4.07% (active)
COc1ccc(C(=NN=C(N)N)c2ccc(OC)cc2)cc1 | 8.87% (active) | 30.6 | 25.3% | 5.47% (active) | 21.5% |  | 21.2% | 
